Experimental data taken from PubChem BioAssay (NCATS).
Records with an inconclusive call do not appear. Active and inactive are the calls of the source. Calls follow the shape of the dose curve; as a rule, active = well fitted cell-killing curve with a large enough effect; inconclusive = small, poorly fitted or top-dose-only effect, or effect the other way; inactive = no such curve, though single readings can be large or run the other way.

Tests used:
[1] = Quantitative High-Throughput drug screen in 47 multiple myeloma cell lines against the NCATS MIPE library collection: H1112_PLB cell viability assay (AID 1918967; also: nearly all actives have a fitted effect of over 30% in size)
In short: (§1)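 CellTiter-Glo ATP luminescence gave viability after 48 h compound treatment at 37C of 500 multiple myeloma cells per well. Normalisation used DMSO-only wells as 100% and media-only wells as 0% viability; primary qHTS of approved and investigational drugs.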

[2] = Quantitative High-Throughput drug screen in 47 multiple myeloma cell lines against the NCATS MIPE library collection: Karpas25_ECACC cell viability assay (AID 1918968; also: nearly all actives have a fitted effect of over 35% in size)
In short: as §1

[3] = Quantitative High-Throughput drug screen in 47 multiple myeloma cell lines against the NCATS MIPE library collection: KMS27_JCRB cell viability assay (AID 1918970); also: nearly all actives have a fitted effect of over 30% in size
In short: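 Viability inhibition screen, 48 h compound exposure, luminescent ATP read-out.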

[4] = Quantitative High-Throughput drug screen in 47 multiple myeloma cell lines against the NCATS MIPE library collection: KMS12BM_JCRB cell viability assay (AID 1918971); also: nearly all actives have a fitted effect of over 35% in size
In short: (§2)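 Luminescent ATP measurement with CellTiter-Glo gives viability, scaled between DMSO-only wells (100%) and media-only wells (0%). Cells, 500 per well, faced library compounds for 48 hours at 37C.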

[5] = Quantitative High-Throughput drug screen in 47 multiple myeloma cell lines against the NCATS MIPE library collection: KMS12PE_JCRB cell viability assay (AID 1918972); also: nearly all actives have a fitted effect of over 30% in size
In short: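 Steps: seed 500 cells per well; pin-transfer MIPE 4.0 library; incubate 48 h at 37C, 5% CO2, humidified; add CellTiter-Glo, 5 min room temperature; read luminescence.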

[6] = Quantitative High-Throughput drug screen in 47 multiple myeloma cell lines against the NCATS MIPE library collection: MOLP8_DSMZ cell viability assay (AID 1918977); also: nearly all actives have a fitted effect of over 45% in size
In short: (§3)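 Inhibition of viability over 48 h was scored by ATP content (CellTiter-Glo) in 500-cell wells. Zero and full viability were defined by media-only and DMSO-only wells.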

[7] = Quantitative High-Throughput drug screen in 47 multiple myeloma cell lines against the NCATS MIPE library collection: KMS20_JCRB cell viability assay (AID 1918973); also: nearly all actives have a fitted effect of over 45% in size
In short: as §1

[8] = Quantitative High-Throughput drug screen in 47 multiple myeloma cell lines against the NCATS MIPE library collection: KMS21BM_JCRB cell viability assay (AID 1918974); conditions: ATP luminescence, 48 h; viability: at 45.8 µM (top of the series) unless noted
In short: as §1

[9] = Quantitative High-Throughput drug screen in 47 multiple myeloma cell lines against the NCATS MIPE library collection: KMS26_JCRB cell viability assay (AID 1918975); also: nearly all actives have a fitted effect of over 45% in size
In short: as §2

[10] = Quantitative High-Throughput drug screen in 47 multiple myeloma cell lines against the NCATS MIPE library collection: MMM1_PLB cell viability assay (AID 1918976); also: nearly all actives have a fitted effect of over 35% in size
In short: as §3
Potency is read from the fitted curve at half-maximal effect.

Compound	Potency [1]	Potency [2]	Potency [3]	Potency [4]	Potency [5]	Potency [6]	Potency [7]	Potency [8]	Potency [9]	Potency [10]	viability [8]
Nc1ncnc2c1ncn2[C@@H]1O[C@@H](CO)[C@H](O)[C@H]1O	inactive	inactive	inactive	inactive	inactive	inactive	–	–	–	–	–
CN1CCN(CCOc2cc(OC3CCOCC3)c3c(Nc4c(Cl)ccc5c4OCO5)ncnc3c2)CC1	23.5 µM (active)	16.6 µM (active)	16.6 µM (active)	–	14.8 µM (active)	16.6 µM (active)	8.33 µM (active)	1.87 µM (active)	–	–	–
CCNc1cc(NC2CCC(O)CC2)nc(Nc2ccc3c(ccn3Cc3ccccc3)c2)n1 (centres undefined)	18.7 µM (active)	18.7 µM (active)	16.6 µM (active)	–	–	–	37.2 µM (active)	–	–	–	–
O=C1NC(=O)C(=Cc2ccc3nccnc3c2)S1	6.45 µM (active)	5.75 µM (active)	2.29 µM (active)	8.12 µM (active)	1.15 µM (active)	–	–	–	12.9 µM (active)	8.12 µM (active)	–
COc1ccc(-c2coc3cc(O)ccc3c2=O)cc1	inactive	inactive	inactive	–	inactive	0.0059 µM (active)	–	–	–	–	–
Cc1ccc(F)c(NC(=O)Nc2ccc(-c3cccc4[nH]nc(N)c34)cc2)c1	10.5 µM (active)	26.4 µM (active)	10.5 µM (active)	26.4 µM (active)	8.33 µM (active)	26.4 µM (active)	–	–	23.5 µM (active)	–	–
O=c1cc(CN2CCOCC2)occ1OCCCCCSc1ccnc2cc(C(F)(F)F)ccc12	0.833 µM (active)	0.743 µM (active)	20.9 µM (active)	5.9 µM (active)	16.6 µM (active)	–	–	–	16.6 µM (active)	16.6 µM (active)	–
CO[C@H]1C[C@@H]2CC[C@@H](C)[C@@](O)(O2)C(=O)C(=O)N2CCCC[C@@H]2C(=O)O[C@H]([C@H](C)C[C@@H]2CC[C@H](OCCO)[C@H](OC)C2)CC(=O)[C@H](C)C=C(C)[C@@H](O)[C@@H](OC)C(=O)[C@H](C)C[C@H](C)C=CC=CC=C1C	inactive	1.05 µM (active)	4.18 µM (active)	4.18 µM (active)	–	–	3.72 µM (active)	7.43 µM (active)	–	–	–
CC[C@@]1(O)C[C@H](O[C@H]2C[C@H](N(C)C)[C@H](O[C@H]3C[C@H](O)[C@H](O[C@H]4CCC(=O)[C@H](C)O4)[C@H](C)O3)[C@H](C)O2)c2c(cc3c(c2O)C(=O)c2c(O)cccc2C3=O)[C@@H]1C(=O)OC	0.833 µM (active)	0.372 µM (active)	inactive	0.148 µM (active)	–	0.296 µM (active)	0.0743 µM (active)	–	0.743 µM (active)	0.296 µM (active)	–
NC(=O)NN=Cc1ccc([N+](=O)[O-])o1	inactive	16.6 µM (active)	14.8 µM (active)	–	–	inactive	–	5.9 µM (active)	–	–	–
NC[C@@H]1O[C@@H](O[C@H]2[C@@H](O)[C@H](O[C@@H]3[C@@H](O)[C@@H](N)C[C@H](N)[C@H]3O[C@H]3O[C@H](CN)[C@@H](O)[C@@H](O)[C@H]3N)O[C@H]2CO)[C@H](N)[C@@H](O)[C@@H]1O	inactive	inactive	inactive	–	inactive	–	–	–	inactive	–	–
C[C@]12CC[C@@H]3c4ccc(O)cc4C[C@@H](CCCCCCCCCS(=O)CCCC(F)(F)C(F)(F)F)[C@H]3[C@H]1CC[C@H]2O (some centres undefined)	inactive	inactive	inactive	16.6 µM (active)	7.43 µM (active)	inactive	–	–	inactive	18.7 µM (active)	–
O=C(O)c1ccccc1C(=O)Nc1ccc(-c2ccccc2)cc1	inactive	inactive	inactive	–	inactive	inactive	–	–	–	–	–
CS(=O)c1ccc(-c2nc(-c3ccc(F)cc3)c(-c3ccncc3)[nH]2)cc1 (centres undefined)	48.1 µM (active)	8.55 µM (active)	21.5 µM (active)	–	21.5 µM (active)	–	–	–	–	–	1.55% [at 92.2 µM] (active)
Cn1cc(C=C2C(=O)Nc3cccnc32)c2ccccc21	inactive	inactive	inactive	inactive	–	inactive	–	–	inactive	–	–
O=c1ccn([C@@H]2O[C@H](CO)[C@H](O)[C@H]2O)c(=O)[nH]1	inactive	inactive	inactive	11.8 µM (active)	–	–	–	–	–	8.33 µM (active)	–
O=C1C[C@@H](c2ccc(O)cc2)Oc2cc(O)cc(O)c21	inactive	inactive	0.0118 µM (active)	–	inactive	inactive	–	–	–	1.48 µM (active)	–
CO[C@H]1C(=O)[C@]2(C)[C@@H](OC)C[C@H]3OC[C@@]3(OC(C)=O)[C@H]2[C@H](OC(=O)c2ccccc2)[C@]2(O)C[C@H](OC(=O)[C@H](O)[C@@H](NC(=O)OC(C)(C)C)c3ccccc3)C(C)=C1C2(C)C	inactive	inactive	–	inactive	inactive	–	inactive	–	–	–	–
COC[C@@H](c1ccc(C(F)(F)F)cc1)N1CCN(C2(C)CCN(C(=O)c3c(C)ncnc3C)CC2)C[C@H]1C	13.2 µM (active)	8.33 µM (active)	inactive	inactive	–	inactive	–	–	–	–	–
CS(=O)(=O)N(Cc1ccco1)CC(O)Cn1c2ccccc2c2ccccc21 (centres undefined)	inactive	6.62 µM (active)	inactive	20.9 µM (active)	inactive	–	–	–	–	20.9 µM (active)	–
NC1CCC(Nc2nc(Nc3ccc(C(=O)N4CCCCC4)cc3)c3ncn(-c4cccc(F)c4)c3n2)CC1 (centres undefined)	inactive	inactive	–	inactive	inactive	inactive	–	inactive	–	–	–
